Experimental data taken from PubChem BioAssay.
Activity calls are given as the source filed them. Unless noted, how the calls were made is not given here.

Columns and labels:
[1] = tested on: Wnt5a (protein binding on small-molecule microarray); test: Wnt5a binders on small-molecule microarray, primary screen, biophysical, 635/667 nm fluorescence (AID 1142); conditions: 635 nm fluorescence, higher = more signal;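 further: fluorescence read at 667 nm with signal to noise per printed feature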
[2] = cell viability in Huh7 cells, primary screen, cytotoxicity control for HCV replication inhibitor project, CellTiter-Glo luminescence, basal, 48 h (AID 1143); conditions: Huh7 HCV replicon, higher = more signal, called active from +8 up or from −8 down;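 further: Huh7 hepatoma cells carrying a hepatitis C replication reporter with no stimulus; test concentration not given here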
[3] = P. aeruginosa biofilm formation inhibitors, primary screen, PAO1 strain, BacTiter-Glo luminescence, LB-PBS (AID 1144); conditions: 12 h, higher = more signal
[4] = CREB reporter modulators without forskolin, primary screen, cell-based, PC12, CRE-LacZ reporter, unstimulated (AID 1145); conditions: no forskolin, luminescence, 4.5 h, higher = more signal, called active from +8 up or from −8 down
[5] = CREB reporter modulators under forskolin, primary screen, cell-based, PC12, CRE-LacZ reporter, forskolin-stimulated (AID 1146); conditions: luminescence, 4.5 h, higher = more signal, called active from +8 up or from −8 down;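 further: PC12 cells with 6xCRE LacZ reporter stimulated by forskolin 10 µM; beta-galactosidase reporter signal reflecting CREB driven transcription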
[6] = molecular target: Streptavidin (Streptomyces avidinii) (UniProt P22629); test: streptavidin binders on small-molecule microarray, primary screen, artefact control for SMM compound annotation, biophysical, 635/667 nm fluorescence (AID 1147); conditions: streptavidin binding, higher = more signal;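 further: signal reflects streptavidin binding to arrayed compounds as a control protein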
Sequence of Streptavidin (Streptomyces avidinii) (P22629 whole entry, looked up): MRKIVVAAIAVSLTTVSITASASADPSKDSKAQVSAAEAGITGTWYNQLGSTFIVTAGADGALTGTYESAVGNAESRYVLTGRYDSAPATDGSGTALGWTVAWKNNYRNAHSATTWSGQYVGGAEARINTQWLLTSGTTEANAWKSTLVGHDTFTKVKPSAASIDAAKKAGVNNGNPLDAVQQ

[7] = small-molecule binders of probe aInhba, primary screen, biochemical, small-molecule microarray, 635/667 nm fluorescence (AID 1148); conditions: higher = more signal;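 further: score merges 667nm spot fluorescence with signal-to-noise for antibody binding to printed compounds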
Torsin-1A (Homo sapiens) [8] = molecular target: Torsin-1A (Homo sapiens) (UniProt O14656); test: torsin A binders from cell lysate, primary screen, small-molecule microarray, wild-type, 635/667 nm (AID 1149); conditions: COS7 hTOR1A-WT lysate, 635 nm fluorescence, higher = more signal
Sequence of Torsin-1A (Homo sapiens) (O14656 whole entry, looked up): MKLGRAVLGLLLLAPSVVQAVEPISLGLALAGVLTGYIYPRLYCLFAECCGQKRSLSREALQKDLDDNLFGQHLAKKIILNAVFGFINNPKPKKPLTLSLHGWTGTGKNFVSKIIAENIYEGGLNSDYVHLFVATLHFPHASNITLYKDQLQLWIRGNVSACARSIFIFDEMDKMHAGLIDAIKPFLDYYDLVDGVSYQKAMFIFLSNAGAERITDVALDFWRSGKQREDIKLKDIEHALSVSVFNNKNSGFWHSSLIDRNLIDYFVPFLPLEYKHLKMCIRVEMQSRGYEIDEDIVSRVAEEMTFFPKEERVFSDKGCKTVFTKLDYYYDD

Torsin-1A (Homo sapiens) [9] = molecular target: Torsin-1A (Homo sapiens) (UniProt O14656); test: small-molecule binders of mutant TOR1A in lysate, primary screen, cell lysate, small-molecule microarray, COS7 lysate, 635/667 nm fluorescence (AID 1150); conditions: COS7 hTOR1A mutant lysate, 635 nm fluorescence, higher = more signal;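 further: score pools 667 nm emission and signal to noise measuring lysate protein binding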
[10] = tested on: Sonic hedgehog protein (Shh); test: small-molecule binders of Shh protein, primary screen, biochemical, small-molecule microarray, 635/667 nm fluorescence (AID 1151); conditions: small-molecule microarray binding, 635 nm fluorescence; higher = more signal;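 further: Shh protein binding to compounds spotted on small-molecule microarray slides; score combines spot fluorescence intensity with signal-to-noise across triplicate slides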

SMILES | composite z-score [1] | z-score [2] | z-score [3] | z-score [4] | z-score [5] | composite z-score [6] | composite z-score [7] | composite z-score (Torsin-1A (Homo sapiens) [8]) | composite z-score (Torsin-1A (Homo sapiens) [9]) | composite z-score [10]
COC(=O)[C@@]1(Cc2ccc(OC)cc2)[C@H]2c3cc(C(=O)N4CCCC4)n(CCc4c[nH]c5ccc(OC)cc45)c3C[C@H]2CN1C(=O)c1ccccc1 | 0.411 | -3.16 (inactive) | 0.717 (inactive) | 0.201 (inactive) | -0.715 (inactive) | 1.5 | 0.35 | -0.0701 | 0.327 | -0.565
COc1cc(OC)c(C(O)C2C=CC3C(=O)N(Cc4ccccc4)C(=O)C3N2n2cnnc2)cc1Br (stereo not given) | 0.25 | -3.56 (inactive) | -0.664 (inactive) | 0.677 (inactive) | -1.4 (inactive) | 1.22 | -0.0087 | 2.73 | 2.4 | 0.116
[N-]=[N+]=NCc1ccccc1[C@@H]1OC(c2ccc(OCCCO)cc2)=N[C@]1(CCS(=O)(=O)c1ccccc1)C(=O)O | 0.132 | 0.0514 (inactive) | -0.127 (inactive) | 1.06 (inactive) | -0.0084 (inactive) | 0.659 | -0.0589 | 0.134 | 1.09 | -1.42
O=C1C[C@]2(c3ccc([N+](=O)[O-])cc3)C(=O)N(C3CC3)c3cc(CO)ccc3[C@H]2N1CC12CC3CC(CC(C3)C1)C2 | -0.178 | -2.19 (inactive) | 0.332 (inactive) | -0.179 (inactive) | 1.23 (inactive) | -0.368 | -0.0403 | -1.26 | 0.228 | -0.7
COCCOC(=O)N1C(=O)[C@@]2(c3cc(C#CCC(C(=O)OC)C(=O)OC)ccc31)[C@H](c1ccc(OCCO)cc1)N1[C@H](c3ccccc3)[C@H](c3ccccc3)OC(=O)[C@H]1[C@@H]2C(=O)N1CCc2cc(OC)c(OC)cc2C1 | 0.575 | -1.35 (inactive) | -0.119 (inactive) | -0.0607 (inactive) | 0.936 (inactive) | 0.918 | -0.0087 | 0.843 | 0.769 | 1.8
CCOC(=O)C[C@H]1[C@H](OC(=O)c2ccc(-c3ccccc3)cc2)[C@@H](NC(=O)CC(C)C)c2cc(OCCCO)ccc2N1C(=O)c1ccc2ccccc2n1 | -0.0361 | -0.0042 (inactive) | -0.453 (inactive) | 1.04 (inactive) | -0.428 (inactive) | 1.31 | -0.0259 | 0.0908 | 0.31 | 0.637
CCCCCCc1nc(Cc2cc(OC)c(OC)c(OC)c2)cc2c1[Si](C(C)C)(C(C)C)OC2 | 0.03 | -5.33 (inactive) | -0.012 (inactive) | 0.498 (inactive) | -0.419 (inactive) | 0.0761 | 0.0973 | 0.108 | -0.282 | 0.724
COc1cc2c(cc1O)C(C1CC1)N(C)CC2 (stereo not given) | -0.201 | -0.426 (inactive) | 0.991 (inactive) | 0.479 (inactive) | -1.44 (inactive) | -0.991 | -0.203 | -0.829 | -1.04 | -0.314
CN(C)C(=O)[C@@]1(Cc2ccccc2CN=[N+]=[N-])N=C(c2ccc(OCCCO)cc2)O[C@H]1c1ccccc1N=[N+]=[N-] | 0.0168 | -4.96 (inactive) | -0.638 (inactive) | 1.74 (inactive) | -1.69 (inactive) | 1.51 | 0.439 | 0.504 | 1.21 | 0.66
C#CCN(Cc1ccccc1Br)[C@H](/C=C/c1ccccc1)[C@@H](O)Cc1ccccc1 | -0.356 | -2.2 (inactive) | -0.109 (inactive) | 2.49 (inactive) | -0.697 (inactive) | -0.385 | -0.179 | -0.622 | 0.543 | -0.866
CC(C)(C)OC(=O)COc1cccc(C(=O)CCN2CCOCC2)c1 | -0.143 | -1.13 (inactive) | 2.34 (inactive) | 0.416 (inactive) | 12.2 (active) | -0.081 | 0.034 | -1.01 | -0.646 | 0.216
CCOC(=O)C[C@H]1[C@H](OC(=O)c2cc3ccccc3oc2=O)[C@@H](NC(=O)c2ccc3ccccc3n2)c2cc(OCCCO)ccc2N1C(=O)Cc1ccc(OC)cc1 | 0.155 | -0.593 (inactive) | -1.05 (inactive) | -1.23 (inactive) | -0.74 (inactive) | 0.386 | -0.0136 | -0.262 | -0.0557 | 1.56
CC1CC/C=C\[C@H]2OC34C=CCN(C(C)(C)C)C(=O)[C@H]3N(CCCCCO)C(=O)[C@@H]4C2C(=O)O1 (stereo not given in full) | -0.427 | 0.356 (inactive) | 0.477 (inactive) | -0.35 (inactive) | -0.928 (inactive) | -0.719 | -0.253 | -0.201 | -1.33 | 0.353
CCCCC(CC)C(O)C1C=CC2C(=O)N(c3ccccc3)C(=O)C2N1Nc1ccc(C#N)cc1 (stereo not given) | 0.648 | 0.308 (inactive) | -1.55 (inactive) | 0.819 (inactive) | 0.176 (inactive) | 1.18 | 0.722 | -0.064 | 0.68 | -0.387
Cc1ccc(N2C(=O)c3ccccc3[C@@H](C(=O)NCCCN(C)C)[C@@H]2c2ccc(CO)cc2)nc1 | -0.198 | 0.492 (inactive) | 0.252 (inactive) | 0.208 (inactive) | -1.35 (inactive) | 0.0893 | -0.477 | 0.276 | 0.011 | 0.0381
